# Counter-ions that a name gives are not always drawn.
# Tested on: RIVA
# Test: growth inhibition by drug alone (1 - RLU/untreated control) (fraction); higher = stronger inhibition
# Conditions: 10 nM; time (day): 6; 177Lu-lilotomab satetraxetan 0 ug/ml
# How it was run: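 RIVA or U-2932 cells were left untreated or pretreated for 18 h with a radiolabelled anti-CD37 antibody conjugate (~600 MBq/mg) at 0.5 µg/ml for RIVA or 1 µg/ml for U-2932. The cells were then washed and seeded at 3,000 cells/well on plates pre-printed with the Selleck Cambridge Cancer Compound library, dosed at 10/100 nM for RIVA and 10/1,000 nM for U-2932. From day 3, RealTime-Glo luminescence was read daily after 1 h at 37°C. Growth inhibition was taken as one minus RLU over the mean of the untreated no-drug wells, of which there were 48 per plate.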
row,Structure (SMILES),growth inhibition by drug alone
1,COc1ccc(S(=O)(=O)Nc2cccnc2Nc2ccc(O)cc2)cc1,-0.37
2,C[C@]12CCC(=O)C=C1CC[C@@H]1[C@@H]2[C@@H](O)C[C@@]2(C)[C@H]1CC[C@]2(O)C(=O)CO [Hydrocortisone (Cortisol)],-0.593
3,COc1cc(OC2CCN(C)CC2)ccc1Nc1ncc2c(n1)n(C1CCCC1)c(=O)n2C,-0.453
4,Nc1nc(F)nc2c1ncn2[C@@H]1O[C@H](CO)[C@@H](O)[C@@H]1O [Fludarabine (Fludara)],-0.266
5,Nc1nc(Nc2ccc(S(N)(=O)=O)cc2)nn1C(=O)c1c(F)cccc1F,-0.232
6,Nc1ncn([C@@H]2O[C@H](CO)[C@@H](O)[C@H]2O)c(=O)n1 [Azacitidine (Vidaza)],-0.438
7,COc1cc2nccc(Oc3ccc(NC(=O)NC4CC4)c(Cl)c3)c2cc1C(N)=O [E7080 (Lenvatinib)],-0.325
8,Nc1ccn([C@@H]2O[C@H](CO)[C@@H](O)[C@@H]2O)c(=O)n1 [Cytarabine],-0.326
9,Nc1cccc2c1C(=O)N(C1CCC(=O)NC1=O)C2=O (stereo not drawn) [Pomalidomide],-0.254
10,CN(C)c1nc(N(C)C)nc(N(C)C)n1 [Altretamine (Hexalen)],-0.318
11,Cc1[nH]c(/C=C2\C(=O)Nc3ccc(S(=O)(=O)N(C)c4cccc(Cl)c4)cc32)c(C)c1C(=O)N1CCN(C)CC1,-0.352
12,O=C(O[C@@H]1Cc2c(O)cc(O)cc2O[C@@H]1c1cc(O)c(O)c(O)c1)c1cc(O)c(O)c(O)c1 [(-)-Epigallocatechin gallate],-0.714
13,CCc1c2c(nc3ccc(OC(=O)N4CCC(N5CCCCC5)CC4)cc13)-c1cc3c(c(=O)n1C2)COC(=O)[C@]3(O)CC [Irinotecan HCl Trihydrate (Campto)],-0.511
14,S=C(NCc1ccc2c(c1)OCO2)N1CCN(c2ncnc3c2oc2ccccc23)CC1 [Amuvatinib (MP-470)],-0.162
15,COc1ccc2c3n(c(=NC(=O)c4cccnc4)nc2c1OC)CCN3,-0.345
16,C#Cc1cccc(Nc2ncnc3cc(OCCOC)c(OCCOC)cc23)c1 [Erlotinib HCl],-0.221
17,Cc1ccc(-c2cc(C(F)(F)F)nn2-c2ccc(S(N)(=O)=O)cc2)cc1 [Celecoxib],-0.237
18,N#CC[C@H](C1CCCC1)n1cc(-c2ncnc3[nH]ccc23)cn1,-0.268
19,CCc1cncnc1N1CCN(Cc2nc3ccc(C(F)(F)F)cc3[nH]2)CC1,-0.347

row,Structure (SMILES),growth inhibition by drug alone
1,CCN(CC)C(=S)SSC(=S)N(CC)CC [Disulfiram (Antabuse)],-0.282
2,CC(C)[C@H](C(=O)Nc1ccc(C(=O)NO)cc1)c1ccccc1,-0.103
3,CC(=O)O[C@]1(C(C)=O)CC[C@H]2[C@@H]3C=C(C)C4=CC(=O)CC[C@]4(C)[C@H]3CC[C@@]21C [Megestrol Acetate],-0.454
4,COc1cc2ncnc(Nc3cccc(Br)c3)c2cc1OC,-0.376
5,N#Cc1ccc(C(c2ccc(C#N)cc2)n2cncn2)cc1 [Letrozole],-0.307
6,CC(=O)c1c(C)c2cnc(Nc3ccc(N4CCNCC4)cn3)nc2n(C2CCCC2)c1=O,-0.339
7,COc1cccc2c1C(=O)c1c(O)c3c(c(O)c1C2=O)C[C@@](O)(C(=O)CO)C[C@@H]3O[C@H]1C[C@H](N)[C@H](O)[C@H](C)O1 [Doxorubicin (Adriamycin)],0.391
8,CC(C)(C)c1[nH]cnc1/C=c1\[nH]c(=O)/c(=C/c2ccccc2)[nH]c1=O [NPI-2358 (Plinabulin)],-0.272
9,COc1cc(Nc2ncc3c(n2)-c2ccc(Cl)cc2C(c2c(F)cccc2OC)=NC3)ccc1C(=O)O [MLN8237 (Alisertib)],-0.266
10,O=c1[nH]cc(F)c(=O)[nH]1 [Adrucil (Fluorouracil)],-0.72
11,CC(C)c1ccc(Cn2ccc3c4c(N)nc(NC5CC5)nc4ccc32)cc1,-0.0413
12,CC/C(=C(\c1ccccc1)c1ccc(OCCN(C)C)cc1)c1ccccc1 [Tamoxifen Citrate (Nolvadex)],-0.0872
13,Cn1cc(C2=C(c3ccc(Cl)cc3Cl)C(=O)NC2=O)c2ccccc21,-0.172
14,c1ccc(-c2nn3c(c2-c2ccnc4cc(OCCN5CCOCC5)ccc24)CCC3)nc1,-0.487
15,O=C(NCCS(=O)(=O)c1ccc(C(F)(F)F)cn1)c1ccc(Cl)cc1,-0.142
16,Cc1ccc(S(=O)(=O)C=CC#N)cc1,-0.287
17,CCC1=C[C@@H]2CN(C1)Cc1c([nH]c3ccccc13)[C@@](C(=O)OC)(c1cc3c(cc1OC)N(C)[C@H]1[C@@](O)(C(=O)OC)[C@H](OC(C)=O)[C@]4(CC)C=CCN5CC[C@]31[C@@H]54)C2 [Vinorelbine (Navelbine)],0.926
18,Cc1cc(Nc2cc(N3CCN(C)CC3)nc(/C=C/c3ccccc3)n2)n[nH]1,-0.447
19,CN(N=O)C(=O)N[C@@H](C=O)[C@@H](O)[C@H](O)[C@H](O)CO [Streptozotocin (Zanosar)],-0.472

# Source: the supplement of paper PMC6897291
